Source: PubChem BioAssay (NCI)
This is part of a sample that, as a whole, favours compounds with a hit. Of some 83,000 tested, about 20% had one in any assay.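 Note: values are percent growth. 100 is the growth of untreated cells, values between 100 and 0 indicate rising inhibition; between -100 and 0 indicates cell death.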 Values without a mark were called inactive. The source made the active and inactive calls. The calls were made as follows: active = growth percent below 10; inactive = the rest.

tested on: NCI-H460 lung; assay: NCI-60 one-dose screen, 48 h (100 = growth as untreated, 0 = no growth, -100 = all killed); details: 10 µM unless noted

| Compound | growth |
| --- | --- |
| O=C(CCl)c1ccc([N+](=O)[O-])o1 | 76.3% |
| CCCCCSC1C2C(=O)C(Br)=CC13CCNc1c(O)c4c5c(c13)=[N+]2CCC=5C=N4 (configuration not stated) | -33.7% (active) |
| COc1ccc(C/C(C)=C(\c2ccc(OCCN3CCOCC3)cc2)c2ccc(OC(=O)Cc3ccccc3)cc2)cc1 | -73.3% (active) |
| Cn1cc(-c2csc(-c3cn(CCCCN4CCCCC4)c4ccc(F)cc34)n2)c2cccnc21 | 89.3% |
| COc1ccc2c(c1)c(-c1nc(-c3cn(C)c4ncccc34)cs1)cn2CCCCN1CCCCC1 | -61.2% (active) |
| C[n+]1c(/C=C/c2ccc(N(CCCl)CCCl)cc2)sc2ccccc21 | 20.7% |
| C=CC[Se]C(=O)c1ccccc1OC(C)=O | -13.4% (active) |
| CC(=O)OC1CCC2C3CCC4=C/C(=N/OC(=O)c5ccc(N(CCCl)CCCl)cc5)CCC4(C)C3CC(C)C12 (configuration not stated) | -4.94% (active) |
| CCCCCCCC[n+]1ccc2ccccc2c1 | 73.9% |
| Cn1cccc1C1CC(=O)N(CCC[Se]C#N)C1=O (configuration not stated) | -0.959% (active) |
| C[Se]C(=O)c1ccccc1OC(C)=O | 37.5% |
| O=C1Nc2ccccc2C2c3cccn3-c3ccccc3CN12 (configuration not stated) | 43.7% |
| CCOC(=O)[C@@H](C)C[C@H](Cc1ccccc1)NC(=O)c1csc([C@@H](C[C@H](C(C)C)N(C)C(=O)[C@H](CCC(C)C)NC(=O)[C@H]2CCCCN2C)OC(C)=O)n1 | 5.8% (active) |
| COC(=O)[C@H](C[C@H](Cc1ccccc1)NC(=O)c1csc([C@@H](C[C@H](C(C)C)N(C)C(=O)[C@@H](NC(=O)[C@H]2CCCCN2C)C(C)C)OC(C)=O)n1)NC(=O)OCc1ccccc1 | 5.67% [8.5 µM] (active) |
| CC1(C)N=C(N)N=C(N)N1c1ccc(OCCCNC(=O)Nc2ccc(S(=O)(=O)F)cc2)c(Cl)c1 | 14.4% |
| O=C(CN1CCN(C(=O)c2ccco2)CC1)Nc1ccc(Cl)cc1C(=O)c1ccccc1Cl | 104% |
| Cc1cc(N(CCCl)CCCl)ccc1C=Nc1ccccc1-c1ccccc1 | 16.4% |
| Cn1cc(-c2csc(-c3cn(CCN4CCOCC4)c4ccccc34)n2)c2cccnc21 | 75.3% |
| CCOC(=O)[C@@H](C)C[C@H](Cc1ccccc1)NC(=O)c1csc([C@@H](C[C@H](C(C)C)N(C)C(=O)[C@H](CC)NC(=O)[C@H]2CCCCN2C)OC(C)=O)n1 | 6.53% (active) |

| Compound | growth |
| --- | --- |
| ClC1=C(Cl)C(Cl)(C2(Cl)C(Cl)=C(Cl)C(Cl)=C2Cl)C(Cl)=C1Cl | 67.6% |
| O=C([O][Hg][CH2]C1OCCOC1[CH2][Hg][O]C(=O)c1ccccc1)c1ccccc1 (configuration not stated) | 117% |
| COc1ccc([As]=[As]c2ccc(OC)c(NCS(=O)(=O)O)c2)cc1NCS(=O)(=O)O (configuration not stated) | 88.2% |
| [Cl][Hg][n]1c(-c2ccco2)nc2ccccc21 | 96.4% |
| CCC[CH2][Sn]([CH2]CCC)([CH2]CCC)[O]c1ccc(Cl)cc1Cl | -84.8% (active) |
| NC(CCl)CCl | 110% |
| CN1CCC(c2c[nH]c3ccccc23)C1 (configuration not stated) | 124% |
| CCCCCCCCCCCCCCCCCC1OC[C@@H](COC(=O)O[C@@H](C(=O)O[C@H]2C[C@@]3(O)[C@@H](OC(=O)c4ccccc4)[C@@H]4[C@]5(OC(C)=O)CO[C@@H]5C[C@H](O)[C@@]4(C)C(=O)[C@H](OC(C)=O)C(=C2C)C3(C)C)[C@@H](NC(=O)c2ccccc2)c2ccccc2)O1 (some centres not stated) | 20.4% |
| CC1=C([Te]c2ccc(O)cc2)C(=O)c2ccccc2C1=O | -27.6% (active) |
| O=C1NC(=O)C(=Cc2cn(CCCCCCn3c4ccccc4c(=O)c4ccccc43)c3ccccc23)C(=O)N1 | 34.2% |
| CC(C)OC(=O)[C@H](C)NP(=O)(Oc1ccccc1)C1CCCN(O)C1=O (some centres not stated) | 105% |
| CCCCCCC(=O)NC1=C(N2CC2)C(=O)C(NC(=O)CCCCCC)=C(N2CC2)C1=O | 24% |
| COc1ccc(/C=C\c2cc(OC)c(OC)c(OC)c2)cc1NS(=O)(=O)c1ccc(Cl)cc1 | 84.1% |
| CC[C@H](C)[C@H](NC(=O)[C@H]1CCCCN1C)C(=O)N(C)[C@H](CC(=O)c1nc(C(=O)N[C@@H](Cc2ccccc2)C[C@H](C)C(=O)O)cs1)C(C)C | 91% |
| C[C@]12C[C@@H](CO)[C@H](O)C[C@@H]1CC[C@@H]1[C@@H]2CC[C@]2(C)[C@@H](O)CC[C@@H]12 | 106% |
| [Cl][Hg][c]1cc[c]([Hg][Cl])o1 | 68.6% |
| NC(=S)c1cn(C2OC(CO)C(O)C2O)c2ncnc(N)c12 (configuration not stated) | 3.97% (active) |
| COC(=O)CC[C@H](Cc1ccccc1)NC(=O)c1csc([C@@H](C[C@H](C(C)C)N(C)C(=O)[C@@H](NC(=O)[C@H]2CCCCN2C)C(C)C)OC(C)=O)n1 | 21.7% |
